Assay [1] can be described thus: antimalarial activity against Dd2 strain (AID 2302;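 active = growth inhibition above 50% at the single 2 µM test dose, taken to imply half-maximal potency below 2 µM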;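 note: 0% = DMSO untreated growth and 100% = chloroquine plus artemisinin killed control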). To be noted: P. falciparum Dd2 in RBCs, LDH growth readout, 72 h; at 2 µM; stronger effect = higher value.
A short description of assay [2]: HepG2 cytotoxicity, primary screen, cytotoxicity control for P. falciparum antimalarial project, cell-based, ATP luminescence (AID 2303;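 active = inhibition above 50%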;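 note: 0% = DMSO wells and 100% = digitonin-killed cells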). To be noted: HepG2 viability, 24-48 h, at 10 µM, stronger effect = higher value.
Assay [3] deals with L-lactate dehydrogenase (Plasmodium falciparum (isolate CDC / Honduras)) (UniProt Q27743). Description: PfLDH activity inhibition – cell lysate, 3D7 strain, counter-screen for P. falciparum growth inhibition project (AID 2304).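 Note: 0% = vehicle and 100% = reference inhibitor.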 The note with it: P. falciparum 3D7 crude extract, LDH APAD/NBT absorbance; at 2 µM; stronger effect = higher value.
Assay [4] can be described thus: inhibition of 3D7 malaria parasite growth – strain 3D7 (AID 2306).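 Note: 0% = DMSO wells and 100% = chloroquine plus artemisinin control wells.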 To be noted: P. falciparum 3D7 erythrocytic growth, LDH absorbance, 72 h; at 2 µM; stronger effect = higher value.
The target in assay [5] is Calcium-dependent protein kinase 1 (Plasmodium falciparum (isolate 3D7)) (UniProt P62344). Description: PfCDPK1 kinase inhibitors, biochemical, TCAMS library (AID 1159585; cut-off not given, nearly all actives have IC50 up to about 0.98 µM;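 note: inhibitors leave more ATP so luminescence rises with inhibition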). To be noted: recombinant PfCDPK1, Kinase-Glo ATP depletion luminescence.
Assay [6] concerns the target Plasmodium falciparum protein kinase 6 (PK6, PF3D7_1337100) (UniProt Q8IDW1). Description: PfPK6 kinase inhibitors, biochemical, TCAMS library (AID 1159586). To be noted: recombinant PfPK6, Kinase-Glo ATP depletion luminescence.
Assay [7] deals with Protein kinase 7 (PK7), Plasmodium falciparum 3D7 (PF3D7_0213400) (UniProt Q7YTF7). Description: inhibition of Plasmodium PK7 catalytic activity – biochemical, TCAMS antimalarial set, Kinase-Glo luminescence (AID 1159587). To be noted: recombinant PfPK7, Kinase-Glo ATP depletion luminescence.
Assay [8] addresses Calcium-dependent protein kinase 4 (Plasmodium falciparum (isolate 3D7)) (UniProt Q8IBS5). Description: PfCDPK4 kinase inhibitors, biochemical, TCAMS library (AID 1159588; cut-off not given, nearly all actives have IC50 up to about 0.91 µM). The note with it: recombinant PfCDPK4, Kinase-Glo ATP depletion luminescence. Background: In Kinase-Glo more light means more ATP remaining.

Values without a mark were called inactive. For some of these results: Entries with a potency or affinity are not part of this list. The source made the active and inactive calls. Unless noted, the rule behind the calls is not given here.

Sequence of Calcium-dependent protein kinase 1 (Plasmodium falciparum (isolate 3D7)) (P62344 whole entry, looked up): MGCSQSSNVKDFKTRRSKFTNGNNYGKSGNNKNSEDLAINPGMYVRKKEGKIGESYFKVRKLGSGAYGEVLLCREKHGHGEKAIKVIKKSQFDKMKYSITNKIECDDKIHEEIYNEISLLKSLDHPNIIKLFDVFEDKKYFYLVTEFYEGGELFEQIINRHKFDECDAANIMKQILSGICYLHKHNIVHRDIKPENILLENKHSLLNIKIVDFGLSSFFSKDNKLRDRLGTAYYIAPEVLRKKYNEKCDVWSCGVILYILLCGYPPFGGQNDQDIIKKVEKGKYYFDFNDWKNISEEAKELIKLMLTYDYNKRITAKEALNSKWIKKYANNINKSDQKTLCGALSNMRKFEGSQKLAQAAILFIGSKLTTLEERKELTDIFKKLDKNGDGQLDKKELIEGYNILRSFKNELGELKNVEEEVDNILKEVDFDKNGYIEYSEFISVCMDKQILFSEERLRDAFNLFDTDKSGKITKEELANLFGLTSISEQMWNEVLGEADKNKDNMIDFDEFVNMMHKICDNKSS
Sequence of Protein kinase 7 (PK7), Plasmodium falciparum 3D7 (PF3D7_0213400) (Q7YTF7 1-343): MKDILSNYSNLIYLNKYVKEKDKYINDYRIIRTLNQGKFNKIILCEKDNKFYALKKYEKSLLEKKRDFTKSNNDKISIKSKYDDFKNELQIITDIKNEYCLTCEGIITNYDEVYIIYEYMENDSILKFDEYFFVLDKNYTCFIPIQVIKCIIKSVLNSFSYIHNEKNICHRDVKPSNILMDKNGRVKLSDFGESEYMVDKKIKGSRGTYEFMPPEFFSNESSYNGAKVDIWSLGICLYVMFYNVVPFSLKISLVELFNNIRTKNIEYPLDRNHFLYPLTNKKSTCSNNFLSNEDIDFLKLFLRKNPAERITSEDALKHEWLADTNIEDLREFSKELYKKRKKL
Sequence of Calcium-dependent protein kinase 4 (Plasmodium falciparum (isolate 3D7)) (Q8IBS5 whole entry, looked up): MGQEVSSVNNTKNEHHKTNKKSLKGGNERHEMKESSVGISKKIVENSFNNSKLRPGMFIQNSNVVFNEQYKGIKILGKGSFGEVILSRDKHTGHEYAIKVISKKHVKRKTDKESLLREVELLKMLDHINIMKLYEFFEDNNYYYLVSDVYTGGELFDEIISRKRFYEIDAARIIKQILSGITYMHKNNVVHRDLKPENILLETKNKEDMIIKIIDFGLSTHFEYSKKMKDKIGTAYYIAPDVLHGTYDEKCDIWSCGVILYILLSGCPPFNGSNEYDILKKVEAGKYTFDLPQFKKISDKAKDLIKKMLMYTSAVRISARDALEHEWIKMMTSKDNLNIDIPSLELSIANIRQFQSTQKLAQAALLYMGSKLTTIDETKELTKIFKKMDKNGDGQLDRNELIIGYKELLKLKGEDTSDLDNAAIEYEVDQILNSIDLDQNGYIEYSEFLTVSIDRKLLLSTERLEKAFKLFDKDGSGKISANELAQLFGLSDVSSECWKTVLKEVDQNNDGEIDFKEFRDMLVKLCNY
Sequence of Plasmodium falciparum protein kinase 6 (PK6, PF3D7_1337100) (Q8IDW1 1-305): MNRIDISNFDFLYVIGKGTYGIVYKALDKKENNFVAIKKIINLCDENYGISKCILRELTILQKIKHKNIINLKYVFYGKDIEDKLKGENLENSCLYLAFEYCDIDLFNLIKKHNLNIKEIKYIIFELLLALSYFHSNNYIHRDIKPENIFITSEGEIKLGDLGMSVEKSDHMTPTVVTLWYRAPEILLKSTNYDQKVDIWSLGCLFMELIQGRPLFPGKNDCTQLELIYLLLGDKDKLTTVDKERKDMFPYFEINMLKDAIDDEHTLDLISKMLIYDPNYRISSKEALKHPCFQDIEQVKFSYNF
Sequence of L-lactate dehydrogenase (Plasmodium falciparum (isolate CDC / Honduras)) (Q27743 whole entry, looked up): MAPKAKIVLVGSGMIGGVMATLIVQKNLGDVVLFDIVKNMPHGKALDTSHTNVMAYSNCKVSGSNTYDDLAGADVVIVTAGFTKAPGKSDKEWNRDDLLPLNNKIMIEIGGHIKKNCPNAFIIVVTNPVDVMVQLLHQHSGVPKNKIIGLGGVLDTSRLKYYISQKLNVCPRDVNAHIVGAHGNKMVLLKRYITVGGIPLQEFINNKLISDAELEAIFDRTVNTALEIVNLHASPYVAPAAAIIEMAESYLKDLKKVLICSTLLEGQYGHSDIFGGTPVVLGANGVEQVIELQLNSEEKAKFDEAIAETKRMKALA

As for `COc1ccc(NC(=O)/C=C/c2ccccc2Cl)cc1OCCN1CCC(N(C)C)CC1`, the growth inhibition in assay [1] is 19%; in assay [4] it was 89% (active). Moreover, the inhibition is 18% in assay [2] and -2% in assay [3]. Moreover, the outcome in assay [5], in assay [6], in assay [7] and in assay [8] was inactive.
Regarding `C=C1C[C@@H](n2cnc3c(NC(=O)c4ccccc4)ncnc32)[C@@H](F)[C@@H]1OC(c1ccccc1)(c1ccccc1)c1ccccc1`, the growth inhibition in assay [1] is 97% (active); in assay [4], 98% (active). The figures for the inhibition in assay [2] and in assay [3] were 16% and -5%, respectively. The outcome in assay [5], in assay [6], in assay [7] and in assay [8] was inactive.
Consider `O=S(=O)(c1ccc(OCc2ccc(Cl)cc2)cc1)c1cc2c(c(-c3ccc(F)cc3)c1)CCN(CC1CC1)CC2`, for which the growth inhibition in assay [1] was 14%; in assay [4] it was 84% (active). The inhibition in assay [2] and in assay [3] was -5% each time. Moreover, the outcome in assay [5], in assay [6], in assay [7] and in assay [8] was inactive.
As to `CCC[C@@H]([C@@H](CC(C)C)C(=O)N[C@@H](CCCCNC(=O)c1ccccn1)C(=O)Nc1nccs1)N(O)C=O`, the growth inhibition was 100% (active) in assay [1] and 101% (active) in assay [4]. For the same compound, the results for the inhibition in assay [2] and in assay [3] were -23% and -3%, respectively. Besides, the outcome in assay [5], in assay [6], in assay [7] and in assay [8] was inactive.
As to `COCn1ccc2c3c(N)nc(N)nc3ccc21`, the results for the growth inhibition in assay [1] and in assay [4] were 1% and 88% (active), respectively. In addition, the inhibition was 63% (active) in assay [2] and 6% in assay [3]. The result in assay [5], in assay [6], in assay [7] and in assay [8] was inactive.
Take `COc1ccc2nccc([C@@H](O)CN3CCC(NCc4cc5cccnc5[nH]4)CC3)c2n1`: the results for the growth inhibition in assay [1] and in assay [4] were 0% and 90% (active), respectively. The figures for the inhibition in assay [2] and in assay [3] were 7% and -2%, respectively. The result in assay [5], in assay [6], in assay [7] and in assay [8] was inactive.
As to `Cc1cccc(C(=O)Nc2ccnc(N3CCC(N(C)Cc4cccc(O)c4)CC3)c2)c1`, the growth inhibition in assay [1] was 41%; in assay [4], 95% (active). Also, the inhibition in assay [2] was 7%; in assay [3], -1%. For the same compound, the result in assay [5], in assay [6], in assay [7] and in assay [8] was inactive.
As to `Oc1c(C(Nc2nc3ccccc3s2)c2ccccc2)ccc2cccnc12` (stereo not given), the results for the growth inhibition in assay [1] and in assay [4] were 83% (active) and 95% (active), respectively. Besides, the inhibition is 45% in assay [2] and -4% in assay [3]. Besides, the result in assay [5], in assay [6], in assay [7] and in assay [8] was inactive.
In the case of `CS(=O)(=O)n1c(CN2CCN(c3ncc(C(F)(F)F)cc3Cl)CC2)nc2ccccc21`, the growth inhibition in assay [1] was 59% (active); in assay [4], 83% (active). The inhibition was -2% in assay [2] and -4% in assay [3]. Besides, the result in assay [5], in assay [6], in assay [7] and in assay [8] was inactive.
For `Cc1ccc2c(c1)nc(N)n2C[C@H](O)c1ccccc1`, the growth inhibition was 74% (active) in assay [1] and 100% (active) in assay [4]. Besides, the inhibition is -3% in assay [2] and 7% in assay [3]. The outcome in assay [5], in assay [6], in assay [7] and in assay [8] was inactive.
Consider `N#Cc1cccc(NC(=O)Nc2ccc(-c3csc(-c4nc5ccccc5[nH]4)c3)cc2)c1`, for which the growth inhibition in assay [1] is 97% (active); in assay [4] it was 103% (active). Besides, the inhibition in assay [2] was 63% (active); in assay [3], -3%. Further, the result in assay [5], in assay [6], in assay [7] and in assay [8] was inactive.
On to `CS(=O)(=O)c1ccc2c(c1)CCN(CCC1CCC(NC(=O)c3cc4cccc(Br)c4[nH]3)CC1)CC2` (stereo not given), for which the growth inhibition in assay [1] is 7%; in assay [4] it was 92% (active). In addition, the inhibition is 27% in assay [2] and -8% in assay [3]. The outcome in assay [5], in assay [6], in assay [7] and in assay [8] was inactive.
For the compound `COc1ccc2nccc([C@@H](O)CN3CCC(NC(=O)C(c4cc5ccccc5s4)N4CCN(c5ccccc5OC)CC4)CC3)c2c1` (stereo not given in full), the growth inhibition in assay [1] is 88% (active); in assay [4], 100% (active). Further, the inhibition in assay [2] is 21%; in assay [3], -2%. The result in assay [5], in assay [6], in assay [7] and in assay [8] was inactive.
Turning to `O=C(/C=C/c1ccc(-c2nc3ccc(Cl)cc3[nH]2)cc1)NC1CCN(Cc2ccccc2)CC1`, the growth inhibition was 92% (active) in assay [1] and 100% (active) in assay [4]. Also, the figures for the inhibition in assay [2] and in assay [3] were 3% and 0%, respectively. Also, the outcome in assay [5], in assay [6], in assay [7] and in assay [8] was inactive.
Consider `CC(C)N1CCC(N(Cc2ccc(-c3ccc(C(F)(F)F)cc3)cc2)C(=O)Cn2c(CCc3cccc(F)c3F)cc(=O)c3cn(C)nc32)CC1`, for which the growth inhibition in assay [1] is 78% (active); in assay [4] it was 89% (active). Further, the values for the inhibition in assay [2] and in assay [3] were 100% (active) and 6%, respectively. Further, the outcome in assay [5], in assay [6], in assay [7] and in assay [8] was inactive.
Turning to `COc1ccc(F)cc1-c1ccc(C(=O)N2CCCN(c3ccc(C#N)cn3)CC2)cc1`, the growth inhibition was 100% (active) in assay [1] and 99% (active) in assay [4]. In addition, the inhibition is 9% in assay [2] and -2% in assay [3]. The outcome in assay [5], in assay [6], in assay [7] and in assay [8] was inactive.
With `FC(F)(F)c1ccc2nc(-c3cccc(-c4ccc(CNCc5ccccc5)cc4)c3)[nH]c2c1`, the growth inhibition is 99% (active) in assay [1] and 101% (active) in assay [4]. Also, the inhibition in assay [2] was 25%; in assay [3], -4%. In addition, the result in assay [5], in assay [6], in assay [7] and in assay [8] was inactive.
Take `Cc1cc(C(=O)N[C@H]2CCN(Cc3ccc(OCCCN(C)C)cc3)C2)ccc1Br`: the growth inhibition was 62% (active) in assay [1] and 97% (active) in assay [4]. The inhibition was 88% (active) in assay [2] and -4% in assay [3]. Moreover, the outcome in assay [5], in assay [6], in assay [7] and in assay [8] was inactive.
With `O=C(C=Cc1ccc(F)cc1)NC1CCC(CCN2CCc3ccc(-c4cnccn4)cc3CC2)CC1` (stereo not given), the results for the growth inhibition in assay [1] and in assay [4] were 65% (active) and 99% (active), respectively. In addition, the inhibition was 32% in assay [2] and 1% in assay [3]. Further, the outcome in assay [5], in assay [6], in assay [7] and in assay [8] was inactive.
On to `O=S(=O)(Nc1cccc(CCN2CCC(N3CCCCC3)CC2)c1)c1ccc(Oc2ccccc2)cc1`, for which the growth inhibition was 25% in assay [1] and 100% (active) in assay [4]. In addition, the inhibition in assay [2] was 28%; in assay [3], 0%. Besides, the outcome in assay [5], in assay [6], in assay [7] and in assay [8] was inactive.

In general, inhibition refers to the relative decrease from the control value, in per cent.
